The molecules below were run against Albumin (Bos taurus) (UniProt P02769) (assay: compounds binding labelled BSA control protein – biochemical, small-molecule microarray, Alexa647 label, 635/667 nm fluorescence, artefact control for SMM control protein annotation, profiling panel (AID 1118;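 also: score merges 667 nm emission intensity and signal-to-noise per printed compound spot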)). Conditions: BSA-A647 binding, fluorescence 635 nm, higher = more signal.
Chain of Albumin (Bos taurus) (P02769 whole entry, looked up): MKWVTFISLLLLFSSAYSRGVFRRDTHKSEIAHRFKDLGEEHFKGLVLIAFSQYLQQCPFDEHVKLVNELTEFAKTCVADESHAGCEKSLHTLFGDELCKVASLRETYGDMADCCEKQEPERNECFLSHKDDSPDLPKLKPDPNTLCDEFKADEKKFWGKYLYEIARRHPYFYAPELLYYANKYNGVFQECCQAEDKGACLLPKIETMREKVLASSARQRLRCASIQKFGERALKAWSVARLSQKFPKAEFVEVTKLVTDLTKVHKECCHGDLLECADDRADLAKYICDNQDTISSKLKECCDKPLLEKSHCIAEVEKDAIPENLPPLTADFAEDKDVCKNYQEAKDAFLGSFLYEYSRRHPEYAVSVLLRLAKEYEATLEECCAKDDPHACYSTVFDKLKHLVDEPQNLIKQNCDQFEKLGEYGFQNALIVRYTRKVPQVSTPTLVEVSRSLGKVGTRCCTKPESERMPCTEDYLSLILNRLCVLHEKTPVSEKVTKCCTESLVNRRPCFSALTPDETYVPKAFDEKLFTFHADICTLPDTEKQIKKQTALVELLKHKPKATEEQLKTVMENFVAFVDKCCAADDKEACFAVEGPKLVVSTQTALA

SMILES	composite z-score
CC(C)=CCN[C@H](CO)c1ccccc1	-0.0472
CCCC#C[Si](O[C@H](CC)c1cn(Cc2cccc(Cl)c2)nn1)(C(C)C)C(C)C	0.697
C=CCOC(=O)[C@H]1[C@@H]2C(=O)O[C@@H](c3ccccc3)[C@@H](c3ccccc3)N2[C@@H](c2ccc(OCCOC(=O)[C@H]3C[C@H]4C(=O)N[C@@H](CCCCNC(C)=O)C(=O)N4[C@H]3c3cccc(OCCO)c3)cc2)[C@]12C(=O)Nc1ccccc12	-0.168
C=C(COC)/C(=C/C[C@@H](OC(=O)c1ccncc1)c1ccc(CO)o1)c1cc(C(=O)OC)ccc1OC	0.0436
CC(C)C(=C=CC[C@@H](O)c1ccc(OCCO)cc1)C[C@@H](O)COCc1ccccc1	0.531
CCCCCCc1nc(-c2cc(C)c(OC)c(C)c2)cc2c1[Si](C(C)C)(C(C)C)OC2	-0.623
COc1cc2c(cc1O)C(C1CC1)N(Cc1sc3ccccc3c1Cl)CC2 (configuration not stated)	0.718
COCCOC(=O)N1C(=O)[C@@]2(c3cc(C#CCC(C(=O)OC)C(=O)OC)ccc31)[C@H](C(=O)N1CCN(c3ncccn3)CC1)[C@H]1C(=O)O[C@H](c3ccccc3)[C@H](c3ccccc3)N1[C@@H]2c1ccccc1OCCO	-0.503
C[C@H]1NC(=O)[C@@]23C(=O)N[C@@H](Cc4ccccc4)C2[C@H](C)[C@@]2(C)O[C@H]2C3/C=C/C/C=C\CNC(=O)[C@@H]2CCCN2C1=O (some centres not stated)	-0.274
CCOC(=O)C[C@H]1[C@H](OC(=O)c2ccc(C(=O)c3ccccc3)cc2)[C@@H](NC(=O)c2ccc3ccccc3n2)c2cc(OCCCO)ccc2N1C(=O)c1ccccc1	0.583
CCCC[C@@H]1C[C@H]1[C@@H](NC(=O)c1cccs1)c1ccc(-c2ccccc2)cc1	0.1
COC(=O)[C@@]1(Cc2ccc(OC)cc2)[C@H]2c3cc(C(=O)N4CCCC4)n(Cc4ccc(O)c(OC)c4)c3C[C@H]2CN1C(=O)c1ccccc1	1.06
[N-]=[N+]=NCc1ccccc1C[C@]1(C(N)=O)COC(c2ccc(OCCCO)cc2)=N1	0.624
C=C(COC)C(=O)CC[C@@H](OC(C)=O)c1ccc(CO)o1	-0.0861
O=C1c2ccccc2[C@](Cc2ccccc2I)(C(=O)NCCN2CCOCC2)[C@H](c2ccc(CO)cc2)N1Cc1ccccc1Cl	0.517
COCCCNC(=O)[C@]1(CCC(=O)OC(C)(C)C)N=C(c2ccc(OCCCO)cc2)O[C@@H]1c1ccccc1CN=[N+]=[N-]	0.839
C=CCNC(=O)[C@@H]1[C@H]2C(=O)O[C@H](c3ccccc3)[C@H](c3ccccc3)N2[C@H](c2ccc(OCCO)cc2)[C@@]12C(=O)Nc1ccc(C#CCC(C(=O)OC)C(=O)OC)cc12	0.64
COc1cc2c(cc1OC)CN(C(=O)[C@@H]1[C@H]3C(=O)O[C@H](c4ccccc4)[C@H](c4ccccc4)N3[C@H](c3ccccc3OCCO)[C@@]13C(=O)Nc1ccc(C#CCCO)cc13)CC2	0.641
C=CCC(OC(C)=O)[C@@H]1[C@@H](N(Cc2cc3ccccc3o2)C(=O)c2cccc3ccccc23)c2cc(OCCCO)ccc2N1C(=O)c1ccc(-c2ccccc2)cc1 (some centres not stated)	0.236
COC(=O)[C@@]1(Cc2ccc(F)cc2)[C@H]2c3cc(C(=O)N4CCCC4)n(CCCNc4ncc(C(F)(F)F)cc4Cl)c3C[C@H]2CN1C(=O)c1ccccc1	0.357
CC(C)N1C(=O)c2ccccc2[C@](C)(C(=O)NCCN2CCOCC2)[C@@H]1c1ccc(CO)cc1	0.406
CC(C)C(=C=CC[C@@H](O)c1ccc(OCCO)cc1)C[C@@H](O)c1ccccn1	-0.363
CO[C@H]1O[C@H](CO)[C@@H](OC(=O)Nc2ccc(Oc3ccccc3)cc2)[C@H](OC(=O)Nc2ccc3c(c2)OCO3)[C@H]1OC(=O)Nc1ccc2c(c1)OCO2	0.703
C=CCOC(=O)[C@H]1[C@@H]2C(=O)O[C@@H](c3ccccc3)[C@@H](c3ccccc3)N2[C@@H](c2ccc(OCCOC(=O)[C@@H]3C[C@@H]4C(=O)N[C@@H](CC(C)C)C(=O)N4[C@@H]3c3ccc(O)cc3)cc2)[C@]12C(=O)Nc1ccccc12	0.481
O=C(c1ccccc1)N1C(=O)[C@]2(COC(c3ccc(OCCCO)cc3)=N2)Cc2ccccc21	0.368
CCCc1cc2c(n1Cc1cc(F)cc(F)c1)C(C)C1CN(C(=O)c3ccccc3)C(C)(C(=O)OC)C21 (configuration not stated)	1
O=C(c1ccccc1)N1C(=O)[C@@]2(Cc3ccccc31)N=C(c1ccc(OCCCO)cc1)O[C@H]2c1ccccc1	-0.85
